Molecules are shown by their SMILES. Results filed as inconclusive are left out. Calls of active or inactive are those of the source. Rule for the calls: active = hit-call score of the fitted dose curve at least 0.9, where 1 is the maximum; inconclusive = response in the unintended direction; inactive = score below 0.9.

The test concerns rabbit Platelet Activating Factor Receptor (PAF), gene 100354046. In words: NVS_GPCR_rabPAF: NovaScreen (NVS) G Protein-Coupled Receptor Assay for rabbit Platelet Activating Factor Receptor (PAF) (AID 2283287). The method, then:
NVS_GPCR_rabPAF is a biochemical, single-readout assay that uses extracted gene-proteins from Rabbit platelets in a tissue-based cell-free assay. Measurements were taken 1 hour after chemical dosing in a 48-well plate.NVS_GPCR_rabPAF is one of one assay component(s) measured or calculated from the NVS_GPCR_rabPAF assay. It is designed to make measurements of radioligand binding, a form of binding reporter, as detected with scintillation counting signals by Filter-based radiodetection technology.Data from the assay component NVS_GPCR_rabPAF was analyzed into 1 assay endpoint. This assay endpoint, NVS_GPCR_rabPAF, was analyzed in the positive analysis fitting direction relative to DMSO as the negative control and baseline of activity. Using a type of binding reporter, loss-of-signal activity can be used to understand changes in the binding as they relate to the gene PTAFR. Furthermore, this assay endpoint can be referred to as a primary readout, because the performed assay has only produced 1 assay endpoint. To generalize the intended target to other relatable targets, this assay endpoint is annotated to the gpcr intended target family, where the subfamily is rhodopsin-like receptor.
Binding assays used specific radioligands (tritiated, iodinated) with non-radioactive competitive displacement ligands in agonist or antagonist protocols (as indicated) and various reference compounds and inhibitors to titrate specific binding to receptors and transporters. Most enzyme assays (CYPs, kinases, phosphatases, proteases, HDACs) used recombinant protein and specific substrates (fluorescence mostly, some colorimetric and radioactive) and inhibitors, followed by a biochemical separation of substrate and product. All assays for the biochemical HTS were initially run in duplicate at a single concentration (10 uM for CYP450 assays and 25 uM for all others). […] Each assay was run with positive and negative controls, and concurrent controls on every plate. The follow-up (secondary) screen tested active chemical-pairs in concentration series, as well as a few additional assays not tested in the primary screen, some selected negative inactives, and several cases re-run in the concentration series for confirmatory purposes.
As a reminder, the AC50 is the concentration giving half of the maximal activity seen. As to `O=C1c2ccccc2C(=O)N1CCc1noc(-c2ccc(CN3CCCCCC3)s2)n1`, the AC50 is 3.11 µM (active).
As to `CCCCCCCCCCCC[N+](C)(C)C`, the AC50 was 9.15 µM (active).
On to `NCc1cccc(C2CCN(C(=O)c3ccc(C#Cc4ccccc4F)o3)CC2)c1`, for which the AC50 was 9.21 µM (active).
In the case of `CCOC(=O)O[C@H](C)OC(=O)c1ccc2c(c1)cc(C(=O)NC1CCN(C(C)C)CC1)n2Cc1cc(-c2ccc(Cl)s2)on1`, the AC50 was 17.3 µM (active).
With `Cc1occc1C(=O)Nc1ccc(C(=O)N2CCC(F)(F)/C(=C\C(=O)N3CCC(N4CCCCC4)CC3)c3ccccc32)cc1`, the AC50 is 2.76 µM (active).
Consider `Cc1oc2c(NC(=O)c3c(Cl)cccc3Cl)cccc2c1C(C)(C)O`, for which the concentration at half-maximal activity (AC50) is 5.98 µM (active).
As to `COc1cc(C(=O)NC2CCN(C)CC2)ccc1Nc1ncc2c(n1)N(C1CCCC1)CC(F)(F)C(=O)N2C`, the AC50 was 0.76 µM (active).
For `Clc1ccccc1C(c1ccccc1)(c1ccccc1)n1ccnc1`, the AC50 was 0.621 µM (active).
Regarding `CCN(CC)C(=O)c1cc(S(=O)(=O)Cc2ccccc2)c(N2CCC(c3ccccc3)CC2)cc1N(CC)CCN(C)C`, the AC50 is 10.2 µM (active).
Take `Cc1cc(F)ccc1-c1cc(N2CC[C@@H](O)[C@H]2CO)ncc1N(C)C(=O)C(C)(C)c1cc(C(F)(F)F)cc(C(F)(F)F)c1`: the AC50 is 1.38 µM (active).
Same read-out and setting: the result for `CCN(Cc1cccnc1)C(=O)c1cccc(Cl)c1[C@]1(C)C(=O)N(Cc2ccc(OC)cc2OC)c2ccc(Cl)cc21` reads 1.68 µM (active).
As for `CC[C@@H]1C[C@H](N(Cc2cc(C(F)(F)F)cc(C(F)(F)F)c2)C(C)=O)c2cc(C(F)(F)F)ccc2N1C(=O)OC(C)C`, the call was inactive.

Values taken from PubChem BioAssay (EPA / NIEHS).
